# Data taken from PubChem BioAssay (Tox21).
# Results filed as inconclusive are left out. Entries that show only a call come without a potency. A structure can be active in one record and inactive in another. Active and inactive are the calls of the source. The call rests on the fitted dose curve; in most records, active means well fitted curve in the direction sought with a large enough effect in the repeat runs; inconclusive means weak or mixed curves; inactive means no such curve, though single readings can be large; an effect the other way counts as inactive or inconclusive.
# Test: A CellTox Green Cytotoxicity Assay to monitor cytotoxicity in HepG2 cells - 16 hour (AID 1224876); further: nearly all actives have a fitted effect of over 45% in size
# Conditions: CellTox Green fluorescence; series mostly up to 76.8 µM
# Method in brief: (§1)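 Real-time cytotoxicity: fluorescence of a cell-impermeant cyanine dye binding DNA of dead HepG2 cells, measured repeatedly (0–40 h) during compound exposure at 37 C. Cells seeded 600/well with reagent, dosed after 5 h.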
# Potency means the concentration at half of the fitted maximal effect.
row,SMILES,Potency
1,O=C(C1CCCCC1)N1CC(=O)N2CCc3ccccc3C2C1 (stereo not drawn),inactive
2,NC(=O)c1cnccn1,inactive
3,CC(=O)Nc1nnc(S(N)(=O)=O)s1,inactive
4,O=C(O)/C=C\C(=O)O,inactive
5,Cc1cc(=O)n(-c2ccccc2)n1C,inactive
6,O=C(c1ccccc1)C(O)c1ccccc1 (stereo not drawn),inactive
7,NC(=O)c1ccccc1O,inactive
8,NS(=O)(=O)c1cc(C(=O)O)c(NCc2ccco2)cc1Cl,22 µM (active) and inactive
9,CCC1(c2ccccc2)C(=O)NCNC1=O,inactive

# Test: qHTS RealTime-Glo MT Cell Viability Assay in HepG2 cells - 32 hour (AID 1224877); further: nearly all actives have a fitted effect of over 55% in size
# Conditions: RealTime-Glo luminescence; series mostly up to 76.8 µM
# Method in brief: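 Viability was tracked continuously by NanoLuc luminescence from prosubstrate reduced by living HepG2 cells, at successive time points over 40 h of compound exposure. Cells with reagent were preincubated 5 h at 37 °C before compound addition.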
row,SMILES,Potency
1,O=C1CN(/N=C/c2ccc([N+](=O)[O-])o2)C(=O)N1,inactive
2,CCCC(CCC)C(=O)O,inactive
3,CCCCC1C(=O)N(c2ccccc2)N(c2ccccc2)C1=O,inactive
4,OC(Cn1cncn1)(Cn1cncn1)c1ccc(F)cc1F,inactive
5,CCCNC(=O)NS(=O)(=O)c1ccc(Cl)cc1,inactive
6,O=C(O)CS,inactive
7,O=NO,inactive
8,CC(O)C(=O)O (stereo not drawn),inactive
9,Cn1cc[nH]c1=S,inactive
10,CCCCOC(=O)CC(CC(=O)OCCCC)(OC(C)=O)C(=O)OCCCC,inactive
11,CC(=O)OCC(COC(C)=O)OC(C)=O,inactive
12,O=C(O)c1cccc([N+](=O)[O-])c1,inactive
13,Cc1noc(NS(=O)(=O)c2ccc(N)cc2)c1C,inactive
14,Nc1ccc(C(=O)O)cc1,inactive
15,O=C(O)CCCCC(=O)O,inactive
16,CC1(C)[C@@H]2CC[C@@]1(C)C(=O)C2,inactive
17,CCOc1ccc(NC(=O)CC(C)O)cc1 (stereo not drawn),inactive
18,O=C1NC(=O)c2ccccc21,inactive
19,C/C=C/c1ccc(OC)cc1,inactive

row,SMILES,Potency
1,Cc1ccc(O)cc1,inactive
2,c1ccc2[nH]ccc2c1,3.83 µM (active) and inactive
3,O=C(O)c1cc(N=Nc2ccc(S(=O)(=O)Nc3ccccn3)cc2)ccc1O,inactive
4,CC(C)[C@@H]1CC[C@@H](C)C[C@H]1O,inactive
5,CCCC(O)C(CC)CO (stereo not drawn),inactive
6,Cn1c(=O)c2[nH]cnc2n(C)c1=O,inactive
7,CCCN(CCC)S(=O)(=O)c1ccc(C(=O)O)cc1,inactive
8,Nc1ccc(O)c(C(=O)O)c1,inactive
9,O=C(c1ccccc1)c1ccccc1,inactive
10,O=C(C1CCCCC1)N1CC(=O)N2CCc3ccccc3C2C1 (stereo not drawn),inactive
11,NC(=O)c1cnccn1,inactive
12,CC(=O)Nc1nnc(S(N)(=O)=O)s1,inactive
13,O=C(O)/C=C\C(=O)O,inactive
14,Cc1cc(=O)n(-c2ccccc2)n1C,inactive
15,O=C(c1ccccc1)C(O)c1ccccc1 (stereo not drawn),inactive
16,NC(=O)c1ccccc1O,inactive
17,NS(=O)(=O)c1cc(C(=O)O)c(NCc2ccco2)cc1Cl,inactive
18,CCC1(c2ccccc2)C(=O)NCNC1=O,inactive

# Test: A CellTox Green Cytotoxicity Assay to monitor cytotoxicity in HepG2 cells - 24 hour (AID 1224878); further: nearly all actives have a fitted effect of over 45% in size
# Conditions: CellTox Green fluorescence; series mostly up to 76.8 µM
# Method in brief: as §1
row,SMILES,Potency
1,O=C1CN(/N=C/c2ccc([N+](=O)[O-])o2)C(=O)N1,inactive
2,CCCC(CCC)C(=O)O,inactive
3,CCCCC1C(=O)N(c2ccccc2)N(c2ccccc2)C1=O,inactive
4,OC(Cn1cncn1)(Cn1cncn1)c1ccc(F)cc1F,inactive
5,CCCNC(=O)NS(=O)(=O)c1ccc(Cl)cc1,inactive
6,O=C(O)CS,inactive
7,O=NO,inactive
8,CC(O)C(=O)O (stereo not drawn),inactive
9,Cn1cc[nH]c1=S,inactive
10,CCCCOC(=O)CC(CC(=O)OCCCC)(OC(C)=O)C(=O)OCCCC,inactive
11,CC(=O)OCC(COC(C)=O)OC(C)=O,inactive
12,O=C(O)c1cccc([N+](=O)[O-])c1,inactive
13,Cc1noc(NS(=O)(=O)c2ccc(N)cc2)c1C,inactive
14,Nc1ccc(C(=O)O)cc1,inactive
15,O=C(O)CCCCC(=O)O,inactive
16,CC1(C)[C@@H]2CC[C@@]1(C)C(=O)C2,inactive
17,CCOc1ccc(NC(=O)CC(C)O)cc1 (stereo not drawn),inactive
18,O=C1NC(=O)c2ccccc21,inactive
19,C/C=C/c1ccc(OC)cc1,inactive

row,SMILES,Potency
1,Cc1ccc(O)cc1,inactive
2,c1ccc2[nH]ccc2c1,6.81 µM (active) and inactive
3,O=C(O)c1cc(N=Nc2ccc(S(=O)(=O)Nc3ccccn3)cc2)ccc1O,inactive
4,CC(C)[C@@H]1CC[C@@H](C)C[C@H]1O,inactive
5,CCCC(O)C(CC)CO (stereo not drawn),inactive
6,Cn1c(=O)c2[nH]cnc2n(C)c1=O,inactive
7,CCCN(CCC)S(=O)(=O)c1ccc(C(=O)O)cc1,inactive
8,Nc1ccc(O)c(C(=O)O)c1,inactive
9,O=C(c1ccccc1)c1ccccc1,inactive
10,O=C(C1CCCCC1)N1CC(=O)N2CCc3ccccc3C2C1 (stereo not drawn),inactive
11,NC(=O)c1cnccn1,inactive
12,CC(=O)Nc1nnc(S(N)(=O)=O)s1,inactive
13,O=C(O)/C=C\C(=O)O,inactive
14,Cc1cc(=O)n(-c2ccccc2)n1C,inactive
15,O=C(c1ccccc1)C(O)c1ccccc1 (stereo not drawn),inactive
16,NC(=O)c1ccccc1O,inactive
17,NS(=O)(=O)c1cc(C(=O)O)c(NCc2ccco2)cc1Cl,17.4 µM (active) and inactive
18,CCC1(c2ccccc2)C(=O)NCNC1=O,inactive
